{"source": "PubChem BioAssay (NCATS)", "note": "Records with an inconclusive call do not appear. Unmarked numbers belong to inactive results. Calls of active or inactive are those of the source. Calls follow the shape of the dose curve; as a rule, active = well fitted inhibition curve with a large enough effect; inconclusive = small, poorly fitted or top-dose-only effect; inactive = no such curve, though single readings can be large or run the other way. Potency is read from the fitted curve at half-maximal effect."}
{"test": "BET inhibitor-based combinations targeting novel dependencies in MECOM-rearranged (r) AML: MV-4-11 cell line (AID 2202233); also: nearly all actives have a fitted effect of over 45% in size;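 as to viability, % of control: plate controls were DMSO for no effect and blank wells for full effect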", "conditions": "MV-4-11 AML viability, CellTiter-Glo luminescence, 48 h; series mostly up to 46 µM; viability, % of control: at the top concentration", "method_in_brief": "(§1)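 Normalized to DMSO and empty-well controls, the luminescence data from CellTiter-Glo after 48 hr drug exposure were fitted across 11 concentrations. Reported metrics are area under the dose-response curve and its Z-transformed form.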", "units": {"viability, % of control": "%"}}
{"smiles": "C[N+](C)([O-])CCNc1ccc(NCC[N+](C)(C)[O-])c2c1C(=O)c1c(O)ccc(O)c1C2=O", "Potency": "0.468 µM (active)"}
{"smiles": "Cc1cccc(CN2CCN(C(c3ccccc3)c3ccc(Cl)cc3)CC2)c1", "note": "(stereo not given)", "Potency": "20.9 µM (active)"}
{"smiles": "CC[C@@H](C)[C@H](NC(=O)[C@H](CC1CCCCC1)NC(=O)c1ccno1)C(=O)N1CCC2(CCc3ccccc32)CC1", "viability, % of control": 1.56}
{"smiles": "NC[C@H]1O[C@H](O[C@@H]2[C@@H](O)[C@@H](O[C@H]3O[C@H](CO)[C@@H](O)[C@H](N)[C@@H]3O)[C@H](N)C[C@@H]2N)[C@H](O)[C@@H](O)[C@H]1O", "viability, % of control": 123}
{"smiles": "CCCCc1oc2ccccc2c1C(=O)c1cc(I)c(OCCN(CC)CC)c(I)c1", "Potency": "18.6 µM (active)"}
{"smiles": "C=C1C(=O)OC(CCCCCCCC)C1C(=O)O", "note": "(stereo not given)", "viability, % of control": 93.6}
{"smiles": "O=C(c1ccc(F)cc1)N1CCC[C@H](c2nc(-c3ccc(F)cc3)no2)C1", "Potency": "18.6 µM (active)"}
{"smiles": "O=C(O)c1c(Cl)c(Cl)c(Cl)c(Cl)c1-c1c2cc(I)c(=O)c(I)c-2oc2c(I)c(O)c(I)cc12", "viability, % of control": 62.3}
{"smiles": "COC(=O)C1C2CC3c4[nH]c5cc(OC)ccc5c4CCN3CC2CC(OC(=O)c2cc(OC)c(OC)c(OC)c2)C1OC", "note": "(stereo not given)", "Potency": "20.9 µM (active)"}
{"smiles": "S=P(N1CC1)(N1CC1)N1CC1", "Potency": "20.9 µM (active)"}
{"smiles": "COc1cc2ncn(-c3cc(OCc4ccccc4S(C)(=O)=O)c(C#N)s3)c2cc1OC", "viability, % of control": 58}
{"smiles": "COc1ccc(-n2c(C)c([N+](=O)[O-])c3ccc(O)cc32)cc1", "Potency": "5.25 µM (active)"}
{"smiles": "N#CC(c1ccc(Cl)cc1)c1c(Cl)cc(-n2ncc(=O)[nH]c2=O)cc1Cl", "note": "(stereo not given)", "viability, % of control": 110}
{"smiles": "O=C(NCCCNc1nc(Nc2cccc(NC(=O)N3CCCC3)c2)ncc1I)c1cccs1", "Potency": "0.662 µM (active)"}
{"test": "BET inhibitor-based combinations targeting novel dependencies in MECOM-rearranged (r) AML: HNT-34 cell line (AID 2202234); also: nearly all actives have a fitted effect of over 35% in size;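 as to viability (% of control): plate controls were vehicle wells for no effect and cell-free wells for full effect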", "conditions": "HNT-34 AML viability, CellTiter-Glo luminescence, 48 h; series mostly up to 46 µM; viability (% of control): at the top concentration", "method_in_brief": "as §1", "units": {"viability (% of control)": "%"}}
{"smiles": "Nc1nc(N)c2nc(-c3cccc(O)c3)c(-c3cccc(O)c3)nc2n1", "viability (% of control)": 91}
{"smiles": "NC[C@H]1O[C@H](O[C@@H]2[C@@H](O)[C@@H](O[C@H]3O[C@H](CO)[C@@H](O)[C@H](N)[C@@H]3O)[C@H](N)C[C@@H]2N)[C@H](O)[C@@H](O)[C@H]1O", "viability (% of control)": 109}
{"smiles": "CN[C@@H](C)C(=O)N[C@H]1CCCC[C@H]2CC[C@@H](C(=O)N[C@@H](c3ccccc3)c3cn(CCCCc4ccc(CCCCn5cc([C@@H](NC(=O)[C@@H]6CC[C@@H]7CCCC[C@H](NC(=O)[C@H](C)NC)C(=O)N76)c6ccccc6)nn5)cc4)nn3)N2C1=O", "viability (% of control)": 1.63}
{"smiles": "CCc1c(O)cc(O)c(C(=O)c2ccc(OCCN3CCOCC3)c(OC)c2)c1CC(=O)N(CCOC)CCOC", "Potency": "0.662 µM (active)"}
{"smiles": "C=C1C(=O)OC(CCCCCCCC)C1C(=O)O", "note": "(stereo not given)", "viability (% of control)": 92.8}
{"smiles": "Clc1ccc(COC(Cn2ccnc2)c2ccc(Cl)cc2Cl)c(Cl)c1", "note": "(stereo not given)", "Potency": "16.6 µM (active)"}
